# Laboratory results reported in PubChem BioAssay (EPA / NIEHS).
# Records with an inconclusive call do not appear. The source made the active and inactive calls. Rule for the calls: active = hit-call score of the fitted dose curve at least 0.9, where 1 is the maximum; inconclusive = response in the unintended direction; inactive = score below 0.9.
# Target: human Vitamin D Receptor (VDR), VDR (gene 7421) (UniProt P11473)
# Experiment: ATG_VDR_TRANS: Attagene TRANS-FACTORIAL HepG2 Assay for human Vitamin D Receptor (VDR) (AID 2283022)
# Method in brief: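 Multiplexed TRANS reporter in HepG2; 24 h treatment; reporter mRNA by RT-PCR plus capillary electrophoresis; upregulation scored relative to DMSO.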
# human Vitamin D Receptor (VDR), VDR (gene 7421), sequence (P11473 whole entry, looked up): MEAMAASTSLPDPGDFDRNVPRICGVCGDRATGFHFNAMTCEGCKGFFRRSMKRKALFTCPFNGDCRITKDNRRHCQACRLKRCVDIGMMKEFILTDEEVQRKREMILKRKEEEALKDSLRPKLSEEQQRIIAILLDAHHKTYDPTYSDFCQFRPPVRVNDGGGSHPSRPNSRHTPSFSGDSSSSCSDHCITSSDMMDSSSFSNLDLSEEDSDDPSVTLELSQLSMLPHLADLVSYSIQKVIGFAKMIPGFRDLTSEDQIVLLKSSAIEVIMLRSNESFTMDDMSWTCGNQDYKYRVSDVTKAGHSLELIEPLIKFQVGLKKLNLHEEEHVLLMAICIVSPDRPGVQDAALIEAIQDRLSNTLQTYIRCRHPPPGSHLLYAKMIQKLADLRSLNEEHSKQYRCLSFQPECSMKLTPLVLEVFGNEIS
row,Structure (SMILES),outcome
1,CCCCOC(=O)C(C)CC (centres undefined),inactive
2,CCN1CCCC1=O,inactive
3,NNS(=O)(=O)c1ccc(Oc2ccc(S(=O)(=O)NN)cc2)cc1,inactive
4,Cc1cc(C)n(CO)n1,inactive
5,CCCCc1ccc(Cl)cc1,inactive
6,CCOB(OCC)OCC,inactive
7,O=C(O)CC(C(=O)O)S(=O)(=O)O (centres undefined),inactive
8,C=Cc1ccc(OC(C)=O)cc1,inactive
9,CC(C)(C)N,inactive
10,CC(C)(C)NC(=O)[C@H]1CC[C@H]2[C@@H]3CC[C@H]4NC(=O)C=C[C@]4(C)[C@H]3CC[C@]12C,inactive
11,CC1=CC(C)C(C=O)CC1 (centres undefined),inactive
12,O=C(C=Cc1ccccc1)OCCc1ccccc1,inactive
13,CCCCC/C=C\C/C=C\CCCCCCCC(=O)O,inactive
14,O=C(Cl)c1ccc(C(=O)Cl)cc1,inactive
15,C=C(C)C1CC=C(C)C(OC(C)=O)C1 (centres undefined),inactive
16,Nc1ccc(C(=O)OCCCOC(=O)c2ccc(N)cc2)cc1,inactive
17,COC(Cc1ccccc1)OC,inactive

row,Structure (SMILES),outcome
1,CCOC(=O)c1ccc(C)cc1,inactive
2,Cc1ccccc1CCO,inactive
3,CC1=NN(c2ccc(S(=O)(=O)O)cc2)C(=O)C1N=Nc1ccccc1 (centres undefined),inactive
4,Cc1cc(=O)[nH]c(=O)[nH]1,inactive
5,CCN(CC)c1cccc(C)c1,inactive
6,C=C[Si](OCCOC)(OCCOC)OCCOC,inactive
7,C=CCOC(=O)c1ccc(C(=O)OCC=C)c(C(=O)OCC=C)c1,inactive
8,CC1(C)[C@@H]2CC[C@@]1(C)C(=O)C2,inactive
9,O=C(OCCc1ccccc1)c1ccccc1,inactive
10,NC(=O)Nc1ccccc1,inactive
11,O=C(O[C@@H]1Cc2c(O)cc(O)cc2O[C@@H]1c1cc(O)c(O)c(O)c1)c1cc(O)c(O)c(O)c1,inactive
12,CN1CCN(C)CC1,inactive
13,CC(C)=NNC(N)=S,inactive
14,O=C(Nc1ccccc1)c1cc(Cl)ccc1O,inactive
15,CCCCCCO,inactive
16,COc1cc(C)ccc1O,inactive
17,CC(C)C(=O)OCCOc1ccccc1,inactive
